Laboratory results as given in PubChem BioAssay (NCATS).
Results filed as inconclusive are left out. The source made the active and inactive calls. Calls come from the whole dose curve; as a rule, active = well fitted cell-killing curve with a large enough effect; inconclusive = small, poorly fitted or top-dose-only effect, or effect the other way; inactive = flat fitted curve, though single readings scatter.

Tests used:
Assay in all cases: Primary qHTS to identify gynecologic anti-cancer compounds using libraries of approved drugs and bioactive compounds (AID 1345084); note: nearly all actives have a fitted effect of over 55% in size
Hek293T = conditions: Gynecologic cancer cell panel viability, ATPlite luminescence, 48 h, control line for the selectivity index; series mostly up to 57.5 µM
How it was run: (§1)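 In this quantitative HTS, cell killing is estimated from loss of ATP-dependent luciferase light. Cells see five compound concentrations over a 48 h exposure.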

JEG-3 = conditions: Gynecologic cancer cell panel viability, ATPlite luminescence, 48 h; series mostly up to 57.5 µM
How it was run: as §1

OV90 = conditions: Gynecologic cancer cell panel viability, ATPlite luminescence, 48 h; series mostly up to 57.5 µM
How it was run: as §1

PA-1 = conditions: Gynecologic cancer cell panel viability, ATPlite luminescence, 48 h; series mostly up to 57.5 µM
How it was run: as §1

SKOV3 = conditions: Gynecologic cancer cell panel viability, ATPlite luminescence, 48 h; series mostly up to 57.5 µM
How it was run: as §1

Tov-21-G = conditions: Gynecologic cancer cell panel viability, ATPlite luminescence, 48 h; series mostly up to 57.5 µM
How it was run: as §1

Tov112D = conditions: Gynecologic cancer cell panel viability, ATPlite luminescence, 48 h; series mostly up to 57.5 µM
How it was run: as §1
% is set by controls: 0 for no effect and ±100 for the full control effect.

Oc1ccc([C@H]2COc3cc(O)ccc3C2)cc1
inactive: Potency (Hek293T) | Potency (JEG-3) | Potency (OV90) | Potency (PA-1) | Potency (SKOV3) | Potency (Tov-21-G) | Potency (Tov112D)

OC[C@H]1O[C@@H](Oc2ccc(O)c3cccc(O)c23)[C@H](O)[C@@H](O)[C@@H]1O
inactive: Potency (Hek293T) | Potency (JEG-3) | Potency (OV90) | Potency (PA-1) | Potency (SKOV3) | Potency (Tov-21-G) | Potency (Tov112D)

COc1cccc(-c2ccc([C@@H](Oc3cc(-c4ccc(C[C@H](N)C(=O)O)cc4)nc(N)n3)C(F)(F)F)cc2)c1
inactive: Potency (Hek293T) | Potency (JEG-3) | Potency (OV90) | Potency (PA-1) | Potency (SKOV3) | Potency (Tov-21-G) | Potency (Tov112D)

COC(=O)C[C@@H]1C(C(=O)O)=CO[C@@H](O[C@@H]2O[C@H](CO)[C@@H](O)[C@H](O)[C@H]2O)/C1=C\COC(=O)/C=C\c1ccccc1
inactive: Potency (Hek293T) | Potency (JEG-3) | Potency (OV90) | Potency (PA-1) | Potency (SKOV3) | Potency (Tov-21-G) | Potency (Tov112D)

COc1ccc2c3c1O[C@H]1C[C@@H](O)C=C[C@@]31CCN(C)C2
inactive: Potency (Hek293T) | Potency (JEG-3) | Potency (OV90) | Potency (PA-1) | Potency (SKOV3) | Potency (Tov-21-G) | Potency (Tov112D)

COc1cc(/C=C/c2cc(O)cc(O[C@@H]3O[C@H](CO)[C@@H](O)[C@H](O)[C@H]3O)c2)ccc1O
inactive: Potency (Hek293T) | Potency (JEG-3) | Potency (OV90) | Potency (PA-1) | Potency (SKOV3) | Potency (Tov-21-G) | Potency (Tov112D)

CC(=O)O[C@@]1(C)C[C@@H](O)[C@]2(O)C=CO[C@@H](O[C@@H]3O[C@H](CO)[C@@H](O)[C@H](O)[C@H]3O)[C@@H]21
inactive: Potency (Hek293T) | Potency (JEG-3) | Potency (OV90) | Potency (PA-1) | Potency (SKOV3) | Potency (Tov-21-G) | Potency (Tov112D)

CO[C@H]1C=C2C(CC[C@H](O[C@@H]3O[C@H](CO)[C@@H](O)[C@@H](O)[C@H]3O)C2(C)C)[C@]2(C)CC[C@]3(C)C([C@H](C)C(O)C(C=C(C)C)O[C@@H]4O[C@H](CO)[C@@H](O)[C@@H](O)[C@H]4O)CC[C@@]3(C)C12 (some centres undefined)
inactive: activity change, negative = cytotoxicity (Hek293T) 12.3% [at 11.6 µM] | activity change, negative = cytotoxicity (JEG-3) -6.82% [at 11.6 µM] | activity change, negative = cytotoxicity (OV90) 5.72% [at 11.6 µM] | activity change, negative = cytotoxicity (PA-1) -0.818% [at 11.6 µM] | activity change, negative = cytotoxicity (SKOV3) -12.6% [at 11.6 µM] | activity change, negative = cytotoxicity (Tov-21-G) 4% [at 11.6 µM] | activity change, negative = cytotoxicity (Tov112D) 2.11% [at 11.6 µM]

C=CC(C)(CC/C=C(\C)CC/C=C(\C)CC(O)/C=C(\C)C(=O)O)O[C@@H]1O[C@H](CO)[C@@H](O)[C@H](O)[C@H]1O[C@@H]1O[C@H](CO)[C@@H](O)[C@H](O)[C@H]1O (some centres undefined)
inactive: Potency (Hek293T) | Potency (JEG-3) | Potency (OV90) | Potency (PA-1) | Potency (SKOV3) | Potency (Tov-21-G) | Potency (Tov112D)

O=C(NC[C@H](O)CN1CCc2ccccc2C1)c1cc(NC2COC2)ncn1
inactive: Potency (Hek293T) | Potency (JEG-3) | Potency (OV90) | Potency (PA-1) | Potency (SKOV3) | Potency (Tov-21-G) | Potency (Tov112D)

C=C1C[C@@]23CC[C@@H]4[C@](C)(C(=O)O)CCC[C@@]4(C)C2=CC[C@H]1C3
inactive: Potency (Hek293T) | Potency (JEG-3) | Potency (OV90) | Potency (PA-1) | Potency (SKOV3) | Potency (Tov-21-G) | Potency (Tov112D)

C=C1C[C@]23C[C@H]1CC[C@H]2[C@@]12C=C[C@H](O)[C@@](C)(C(=O)O1)[C@H]2[C@@H]3C(=O)O
inactive: Potency (Hek293T) | Potency (JEG-3) | Potency (OV90) | Potency (PA-1) | Potency (SKOV3) | Potency (Tov-21-G) | Potency (Tov112D)

CC(=O)O[C@@H]1[C@H](O[C@@H]2O[C@H](CO)[C@@H](O)[C@H](O)[C@H]2O)[C@@H](O[C@@H]2O[C@@H](C)[C@H](O)[C@@H](O[C@@H]3O[C@H](CO)[C@@H](O)[C@H](O)[C@H]3O)[C@H]2O)[C@H](OC(=O)C23CCC4(C)C(=CCC5C6(C)CC(O)C(O[C@@H]7O[C@H](C(=O)O)[C@@H](O)[C@H](O)[C@H]7O)C(C)(C(=O)O)C6CCC54C)C2CC(C)(C)CC3O)O[C@@H]1C (some centres undefined)
inactive: activity change, negative = cytotoxicity (Hek293T) 14.8% [at 6.55 µM] | activity change, negative = cytotoxicity (JEG-3) 1.97% [at 6.55 µM] | activity change, negative = cytotoxicity (OV90) 8.45% [at 6.55 µM] | activity change, negative = cytotoxicity (PA-1) 25.5% [at 6.55 µM] | activity change, negative = cytotoxicity (SKOV3) 2.37% [at 6.55 µM] | activity change, negative = cytotoxicity (Tov-21-G) 4.93% [at 6.55 µM] | activity change, negative = cytotoxicity (Tov112D) 4.44% [at 6.55 µM]

CC1OC(OC2C(C)OC(OC3C(OC(=O)/C=C/c4ccc(O)cc4)C(CO)OC(OC4(COC(=O)/C=C/c5ccc(O)cc5)OC(CO)C(O)C4O)C3OC3OCC(O)(CO)C3O)C(O)C2O)C(O)C(O)C1O (centres undefined)
inactive: activity change, negative = cytotoxicity (Hek293T) 0.502% [at 11.6 µM] | activity change, negative = cytotoxicity (JEG-3) 2.4% [at 11.6 µM] | activity change, negative = cytotoxicity (OV90) 8.76% [at 11.6 µM] | activity change, negative = cytotoxicity (PA-1) -0.866% [at 11.6 µM] | activity change, negative = cytotoxicity (SKOV3) 28.4% [at 11.6 µM] | activity change, negative = cytotoxicity (Tov-21-G) 1.37% [at 11.6 µM] | activity change, negative = cytotoxicity (Tov112D) -2.2% [at 11.6 µM]

Cc1c(-c2ccnn2C)cc(C(=O)NCc2ccc(S(C)(=O)=O)cn2)c(=O)n1-c1cccc(C(F)(F)F)c1
inactive: Potency (Hek293T) | Potency (JEG-3) | Potency (OV90) | Potency (PA-1) | Potency (SKOV3) | Potency (Tov-21-G) | Potency (Tov112D)

O=C(/C=C/c1ccc(O)cc1)OCC1=C[C@@H](O)[C@@H]2C=CO[C@@H](O[C@@H]3O[C@H](CO)[C@@H](O)[C@H](O)[C@H]3O)[C@H]12
inactive: Potency (Hek293T) | Potency (JEG-3) | Potency (OV90) | Potency (PA-1) | Potency (SKOV3) | Potency (Tov-21-G) | Potency (Tov112D)

C=CCc1ccc(O[C@@H]2O[C@H](CO[C@@H]3O[C@H](CO)[C@@H](O)[C@H](O)[C@H]3O)[C@@H](O)[C@H](O)[C@H]2O)c(O)c1
inactive: Potency (Hek293T) | Potency (JEG-3) | Potency (OV90) | Potency (PA-1) | Potency (SKOV3) | Potency (Tov-21-G) | Potency (Tov112D)
